# Screens from PubChem BioAssay.
# Mac1 fbg enh: CD11b/CD18-fibrinogen binding enhancement | 93,000 compounds, 0.07% hits | P05107+P11215 | AID 1499 | activation, % at 10 µM | K562 CD11b/CD18 adhesion to fibrinogen, ATPlite luminescence;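 active means 10 µM primary screen giving 50% or more activity, confirmed by 40% or more on retest at that dose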
# ERa coact pot: enhances coactivator binding to human estrogen receptor alpha. P03372. TR-FRET ERalpha-LBD/SRC-Cy5 coactivator binding, 2 h; 100 = basal binding, no effect. coactivator binding (% of control), % at 25.6 µM. 86,000 compounds, 1.3% hits. AID 639; in the data active means activity above about 200%;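 further: binding measured in presence of low estradiol as agonist stimulus; 0% = peptide alone without receptor and 100% = receptor with peptide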
# Target sequence (P03372 whole entry, looked up, the tested form may be a part): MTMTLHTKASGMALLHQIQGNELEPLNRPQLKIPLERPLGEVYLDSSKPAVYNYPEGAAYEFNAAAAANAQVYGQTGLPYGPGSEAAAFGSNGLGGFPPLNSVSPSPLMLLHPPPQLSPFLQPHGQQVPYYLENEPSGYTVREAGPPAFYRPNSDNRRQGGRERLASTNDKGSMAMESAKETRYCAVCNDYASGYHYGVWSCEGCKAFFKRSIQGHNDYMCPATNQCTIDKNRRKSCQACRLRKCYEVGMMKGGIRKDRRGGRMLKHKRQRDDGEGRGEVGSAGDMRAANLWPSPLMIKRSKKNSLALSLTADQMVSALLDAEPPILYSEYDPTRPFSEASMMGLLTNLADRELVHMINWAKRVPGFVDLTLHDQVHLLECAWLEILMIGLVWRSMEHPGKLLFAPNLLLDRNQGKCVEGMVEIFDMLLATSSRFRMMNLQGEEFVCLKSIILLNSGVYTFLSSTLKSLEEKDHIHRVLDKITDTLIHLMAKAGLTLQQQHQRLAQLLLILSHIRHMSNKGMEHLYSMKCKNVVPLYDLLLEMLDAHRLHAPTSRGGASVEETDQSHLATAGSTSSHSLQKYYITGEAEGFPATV
# ERa coact inh: blocks coactivator binding to human estrogen receptor alpha; TR-FRET ER-alpha LBD / SRC-1 peptide, estradiol-bound; inhibition, % at 25.6 µM; 86,000 compounds, 1.7% hits; in the data active means inhibition above about 50%;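 further: 0% = receptor plus peptide control and 100% = peptide only without receptor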
# CD11b adhes inh: CD11b/CD18-fibrinogen binding inhibition. 93,000 compounds, 0.54% hits. K562 CD11b/CD18 adhesion to fibrinogen, ATPlite luminescence; Mn2+ added to activate the integrin. inhibition, % at 10 µM. P05107+P11215. AID 1497;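 active means primary inhibition of 50% or more at 10 µM, then 40% or more on retest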
# ERb coact inh: ER-beta (human) coactivator binding inhibition | Q92731 | TR-FRET ER-beta LBD / SRC1-Cy5 peptide binding; receptor agonist-loaded with 1 µM estradiol | inhibition, % at 25.6 µM | 86,000 compounds, 1.3% hits | AID 633;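 active means compounds whose percent inhibition of the receptor-coactivator binding signal exceeds about 50% in the single-dose screen, limit read from the data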;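 further: 0% = receptor plus peptide wells without compound and 100% = peptide-only wells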
# * = called active by the depositor; x = no result shown; [ ] = another dose, or the depositor's remark. Rows were chosen to be rich in hits. Some 3.1% of all compounds tested hit in one or more screens of this group.
SMILES,Mac1 fbg enh,ERa coact pot,ERa coact inh,CD11b adhes inh,ERb coact inh
CCOC(=O)C1=C(Cc2ccc(C)cc2)C(=O)c2ccccc2C1=O,-7,85,6,90*,12
CCOC(=O)c1c(N)sc(=S)c2c1CCC2,-2,45,55*[fluorescence artefact?],10,70*
N/C(=N\c1nc2c(c(=O)[nH]1)CCC2)Nc1ccccc1C(F)(F)F,6,x,x,5,x
Cc1ccc(-c2csc3ncnc(OCC(=O)NC(=O)NCc4ccco4)c23)cc1,1,68,56*[fluorescence artefact?],18,38
CCn1c(SCC(=O)Nc2cc(C)on2)nc2sc3c(c2c1=O)CCCC3,x,96,24,x,20
Cc1c(Cl)cccc1NC(=O)CNC(=O)c1ccccc1F,-4,x,x,3,x
COCCn1c(C)cc(C(=O)CSc2nnc(C)s2)c1C,-3,120,-2,2,-3
CC1CCN(S(=O)(=O)c2ccc(NC(=O)Cn3nnc(-c4ccccc4)n3)cc2)CC1,71,126,94*[fluorescence artefact?],-9,76*[fluorescence artefact?]
Cc1ccc(-c2csc3nnc(SCC(=O)Nc4nsc(-c5ccccc5)n4)n23)cc1,3,137,32,1,14
COc1ccc(-c2c(C#N)c(SCC(N)=O)nc3c2CCCC3)cc1,x,285*,18,x,10
COc1ccc(/C=N/Nc2ncc(-c3ccccc3)cn2)c(OC)c1,x,422*[fluorescence artefact?],38,x,27
C/C(Cn1nc([N+](=O)[O-])cc1C)=N\NC(=O)COc1ccc(Cl)cc1Cl,1,x,x,17,x
Cn1c(SCC(=O)Nc2ccccc2)nnc1-c1ccc(NC(=O)CCc2ccccc2)cc1,x,99,-1,x,76*[fluorescence artefact?]
O=c1c2ccc(Cl)cc2nc(-c2cccc(C(F)(F)F)c2)n1O,-8,x,x,69*,x
O=S(=O)(N/N=C\c1cccnc1)c1ccccc1,-3,x,x,10,x
CCOC(=O)c1c(C)oc2ccc(NS(=O)(=O)c3ccc4c5c(cccc35)C(=O)N4)cc12,x,52,67*[fluorescence artefact?],x,65*[fluorescence artefact?]
O=C(Nc1ccc(N2CCCC2)cc1)c1ccccc1F,x,17,96*[fluorescence artefact?],x,80*[fluorescence artefact?]
O=C(Cn1cnc2scc(-c3ccc(F)cc3)c2c1=O)N1CCOCC1,-3,103,15,-18,6
CCOC(=O)C1=C(O)/C(=C/c2cn(CC(=O)NCC3CCCO3)c3ccccc23)SC1=Nc1ccc(C)cc1 (centres undefined),x,56,78*,x,45
CCN(CC)c1cccc(OC2=NS(=O)(=O)c3ccccc32)c1,0,18,83*[fluorescence artefact?],-6,25
c1ccc(-c2noc(-c3ccc4c(c3)OCO4)n2)nc1,-6,45,62*[fluorescence artefact?],32,57*
N#Cc1c(SCC(N)=O)nc2c(c1-c1ccc(O)cc1)CCCC2,4,51,3,11,-1
Cc1cccc(N2CN(Cc3ccco3)CNC2=S)c1,-2,x,x,-7,x
COc1ccc(N2C(=O)CCC2(C#N)c2ccc(Br)cc2)cc1 (centres undefined),-3,97,-2,-22,1
COC(=O)c1ccc(CSc2nc3c(c(=O)n2-c2ccc(C)cc2)SCC3)o1,0,336*[fluorescence artefact?],21,-6,27
SMILES,Mac1 fbg enh,ERa coact pot,ERa coact inh,CD11b adhes inh,ERb coact inh
CSCCC(NC(=O)c1cccc(C)c1)C(=O)OCC(=O)NC(=O)c1cccn1C (centres undefined),0,x,x,-28,x
CSc1nc(N2CCN(CCO)CC2)c2sc3nc(-c4ccco4)c4c(c3c2n1)CCC4,8,65,57*,4,24
COc1cccc(-c2nc(Oc3cc(C)cc(C)c3)c3ccccc3n2)c1O,49,x,x,-5,x
Cc1noc(C)c1COc1ccc(C(=O)OCC(=O)NC2CCCCC2C)cc1 (centres undefined),-3,123,-4,7,1
O=C(Nc1ccc2nc(-c3ccco3)c(-c3ccco3)nc2c1)NC1CC1,x,7,100*[fluorescence artefact?],x,109*[fluorescence artefact?]
COC(=O)/C=c1/s/c(=C(/C#N)C(=O)N2CCCCC2)n(-c2ccccc2)c1=O,1,103,-2,7,-3
Cc1ccc(C)c(N(CC(=O)NCCC2=CCCCC2)S(C)(=O)=O)c1,0,72,-3,-26,1
Cc1ccc(S(=O)(=O)c2c(N)n(Cc3ccco3)c3nc4ccccc4nc23)cc1C,-3,220*,1,-5,3
CN1C(=O)CSc2ccc(NC(=O)N3CCN(c4ccccn4)CC3)cc21,0,86,13,27,8
COc1cccc(-n2nc(-c3ccnn3-c3ccc(F)cc3)c(=O)n(C)c2=O)c1,4,104,2,-30,74*
CCOC(=O)/C=C1\SCC(=O)N1CC(=O)Nc1ccc(OC)c(OC)c1,0,x,x,-1,x
O=C(CCc1ccccc1)Nc1nnc(-c2cccs2)o1,1,97,0,5,70*
Cc1cc2cc(CNC(=O)c3cccs3)ccc2n1C,x,65,75*[fluorescence artefact?],x,47
FC(F)(F)c1ccc(Oc2ccc3ccccc3c2Br)nc1,-4,x,x,31,x
CC1CC(C)CN(CCCNC(=O)CNC(=O)Cn2ccc3ccccc3c2=O)C1 (centres undefined),x,119,4,x,-9
CC(C)(C)NC(=O)CSC(=Nc1cccc(F)c1)NC#N,x,107,-6,x,-6
COc1ccc(-c2c3c(nc4sc(C(=O)Nc5ccccc5)c(N)c24)CCC3)cc1,x,185,68*[fluorescence artefact?],x,24
CC1CC(C)CN(C2CCN(Cc3cccnc3)CC2)C1 (centres undefined),0,107,-3,-7,-21
Cc1ccc(-c2nnc3n2N=C(c2ccc(Br)cc2)CS3)cc1,0,95,66*,-2,30
CC1CCN(S(=O)(=O)c2ccc(NC(=O)CN3CCOCC3)cc2)CC1,-4,97,13,-3,-4
COCCCNC(=O)c1c(N)n(/N=C/c2ccccn2)c2nc3ccccc3nc12,x,94,37,x,34
CCOC(=O)c1sc(=NC(=O)c2ccc(S(=O)(=O)N3CCOCC3)cc2)n(C)c1C,x,166,8,x,7
COc1ccc(-c2nc(-c3ccc(Br)o3)no2)cc1,5,121,41,30,44
CCOC(=O)NC(=O)/C(C#N)=N\Nc1ccc(Cl)cc1,-3,132,8,35,-2
Cc1ccc(-c2nnn(CC(=O)Nc3ccc4nn(-c5ccccc5)nc4c3)n2)o1,36,155,58*,-5,39
SMILES,Mac1 fbg enh,ERa coact pot,ERa coact inh,CD11b adhes inh,ERb coact inh
O=c1c2cnn(-c3ccccc3)c2nc(-c2cccs2)n1-c1cccc(Cl)c1,13,x,x,34,x
c1cncc(Oc2cccc(Oc3cccnc3)c2)c1,x,90,-8,x,98*[fluorescence artefact?]
COc1cccc(C2(O)CCN(C(=O)Cc3cccnc3)CC2)c1,x,102,-5,x,-10
Cc1nc(SCC(=O)NCCc2ccccc2)nc(C)c1C,-3,149,-2,9,-8
COc1ccccc1NC(=O)Cn1nnc(-c2ccccc2NC(=O)c2cccs2)n1,-2,339*[fluorescence artefact?],-15,-3,-5
CCN(CC)S(=O)(=O)c1cc(NC(=O)CCCOc2ccc(C(C)=O)cc2)ccc1C,-1,x,x,58,x
CCOC(=O)c1c(C)nc2sc(C(=O)Nc3ccccc3)c(N)c2c1-c1ccc(OC)cc1,7,x,x,4,x
Cn1c(C(=O)OCC(=O)NCCc2ccccc2)cc2sccc21,0,128,-1,-12,4
